PubChem BioAssay AID1851 (National Center for Advancing Translational Sciences (NCATS), 2009)
Screen size: about 16,000 compounds; about 5,100 (32%) were called active. Not shown: some 25% with an inconclusive outcome. This is one part of the list. Values without a mark were called inactive. The call rests on the fitted dose curve; in most records, active means well fitted curve in the direction sought with a large enough effect; inconclusive means small, poorly fitted or top-dose-only effect, or effect the other way; inactive means no such curve, though single readings can be large or run the other way. Peptide text beside a SMILES is read from it.

Target: Cytochrome P450 3A4 (Homo sapiens) (UniProt P08684)
Sequence (P08684 whole entry, looked up): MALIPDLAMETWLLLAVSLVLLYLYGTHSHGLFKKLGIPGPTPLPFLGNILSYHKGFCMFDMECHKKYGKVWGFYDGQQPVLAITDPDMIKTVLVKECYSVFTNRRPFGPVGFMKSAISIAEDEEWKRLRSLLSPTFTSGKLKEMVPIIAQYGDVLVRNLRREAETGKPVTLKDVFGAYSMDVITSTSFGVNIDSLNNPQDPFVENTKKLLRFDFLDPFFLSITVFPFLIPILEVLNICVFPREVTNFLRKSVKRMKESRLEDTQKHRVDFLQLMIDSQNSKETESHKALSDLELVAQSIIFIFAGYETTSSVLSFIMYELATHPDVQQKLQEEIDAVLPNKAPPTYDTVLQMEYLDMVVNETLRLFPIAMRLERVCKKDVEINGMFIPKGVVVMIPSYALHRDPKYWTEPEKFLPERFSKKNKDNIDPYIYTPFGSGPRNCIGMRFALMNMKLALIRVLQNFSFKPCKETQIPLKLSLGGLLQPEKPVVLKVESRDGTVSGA
Test: Cytochrome panel assay with activity outcomes
Conditions: recombinant CYP, pro-luciferin dealkylation, luminescence, p450-cyp3a4; series mostly up to 57.1 µM
On the % scale 0 is the no-effect control and ±100 the full control effect.

Compound | AC50 | activity, negative = inhibition
O=S(=O)(Nc1ccc(Cc2ccncc2)cc1)c1ccc(Cl)c(Cl)c1 | 0.398 µM (active) | –
O=c1c(-c2ccc(F)cc2)nc2cnc(N3CCNCC3)nc2n1Cc1cccs1 | 10 µM (active) | –
COc1ccc(NC(=O)CN2CCN(CC(=O)Nc3ccccc3Cl)CC2)cc1 | 10 µM (active) | –
CN(C)c1ccc(-c2nccc(Nc3ccc(F)cc3)n2)cc1 | 12.6 µM (active) | –
COc1cc(OC)cc(C(=O)NCC(=O)OC2CCOC2=O)c1 (stereo not given) | 25.1 µM (active) | –
CCc1c(C)c2c(C)[nH]nc2oc1=O | inactive | –
O=C(c1ccncc1)N1CCC2(CCCN(C(c3ccccc3)c3ccccc3)C2)CC1 | 1 µM (active) | –
c1ccc(C(c2ccccc2)N2CC[C@@]3(CCCNC3)C2)cc1 | 7.94 µM (active) | –
CCCCNC(=O)CSc1nc2cc(OC)c(OC)cc2c(=O)n1Cc1ccc(OC)cc1 | 2.82 µM (active) | –
O=C(O)CCN1C(=S)CSC1=S | – | -22% [at 11.4 µM]
COCCNc1nc(SCc2ccccc2)nc2sc3c(c12)CCC3 | 12.6 µM (active) | –
Cc1c(NC(=O)CCCOc2ccccc2)cccc1[N+](=O)[O-] | 14.1 µM (active) | –
COCCCNC(=O)CCC(=O)Nc1ccc2nc(N3CCOCC3)cc(C)c2c1 | 12.6 µM (active) | –
CCCNC(=O)CC(NS(=O)(=O)c1ccc(Cl)cc1)c1ccco1 (stereo not given) | 22.4 µM (active) | –
c1ccc2c(NC3CC3)nc(-c3ccoc3)nc2c1 | 3.98 µM (active) | –
C=CCn1c(SCC(=O)N2CC(=O)Nc3ccccc32)nc2scc(-c3ccccc3)c2c1=O | 2.82 µM (active) | –
O=C(/C=C/c1ccc(Cl)cc1)NCCSc1ccccc1 | inactive | –
CO[C@@H]1CC[C@@]2(C)[C@@H](CC[C@@]3(C)[C@H]2CC=C2[C@H]4CC(C)(C)[C@H](O)[C@@H](OC(C)=O)[C@]4(CO)[C@H](O)C[C@]23C)[C@@]1(C)CO (tested in a mixture with another compound) | inactive | –
COCCCNC(=O)c1c(NC(=O)c2cccs2)sc2c1CCCC2 | 15.8 µM (active) | –
O=C(OCc1ccc(Cl)cc1Cl)c1cccnc1Cl | inactive | –
COc1ccc(Nc2ncc3nc(-c4cccs4)c(=O)n(Cc4cccc(OC)c4)c3n2)cc1 | inactive | –
CC(=O)N[C@@H](CC(=O)O)C(=O)N[C@@H](CCC(=O)O)C(=O)O (Ac-Asp-Glu-OH) | inactive | –
O=C(OCCN1CCCCC1)c1c[nH]c2ccccc12 | inactive | –
CC(=O)N1CCC2(CC1)CCN(C(=O)Nc1cccc(F)c1)CC2 | inactive | –
CC(C)CC(=O)Nc1ccccc1-c1nnn(CC(=O)N2CCc3ccccc3C2)n1 | inactive | –

Compound | AC50 | activity, negative = inhibition
Cc1cnc(CNc2ncncc2-c2cccc(NS(C)(=O)=O)c2)cn1 | 3.16 µM (active) | –
Cn1c(=O)[nH]c(=O)c2c1nc(CN1CCOCC1)n2CCCO | inactive | –
COc1ccc2nc(C)cc(SCC(=O)NNC(=O)COc3ccc(C)cc3)c2c1 | 2.24 µM (active) | –
CC(C)(C)c1ccc(OCC(=O)O)c(Cl)c1 | – | -2.41% [at 11.4 µM]
Cc1nc2cccc([N+](=O)[O-])c2n1CCCN(C)C | – | -0.756% [at 11.4 µM]
COc1ccc(Cl)cc1N=Nc1ncc[nH]1 | 10 µM (active) | –
O=C(CCN1C(=O)C2C3C=CC(C3)C2C1=O)N1CCN(c2cccc(Cl)c2)CC1 (stereo not given) | 1.12 µM (active) | –
Cc1noc(NC(=O)Nc2ccccc2F)c1C#N | – | -12.9% [at 11.4 µM]
O=S(=O)(c1ccc(F)cc1)N1CC2CCCN2c2ccc(C(F)(F)F)cc21 (stereo not given) | 6.31 µM (active) | –
CN(C)C(CNC(=O)NC1CCCCC1)c1cccnc1 (stereo not given) | 15.8 µM (active) | –
OCCN(CCO)c1ncnc2nc[nH]c12 | – | -5.25% [at 11.4 µM]
O=C(NCC(=O)N(c1ccccc1)C(C(=O)NC1CCCC1)c1cccnc1)c1cccs1 (stereo not given) | 2 µM (active) | –
O=C(O)CSc1nc2ccccc2[nH]1 | – | 2.87% [at 11.4 µM]
COC(=O)[C@@]1(Cc2ccc(OC)cc2)[C@H]2c3cc(C(=O)N4CCCC4)n(CCc4c[nH]c5ccc(O)cc45)c3C[C@H]2CN1C(=O)c1ccccc1 | 1.58 µM (active) | –
Nc1cc(S(=O)(=O)O)cc2ccc(S(=O)(=O)O)cc12 | – | -1.64% [at 11.4 µM]
Cc1cccc(CNc2ncnc3ccc(-c4cccnc4)cc23)c1 | 1 µM (active) | –
NCCCCNCCCN | inactive | –
COc1cccc(N2C(=O)C(CC(=O)Nc3ccccc3)N(C3CCCCC3)C2=O)c1 (stereo not given) | 5.01 µM (active) | –
C1CNCCOCCNCCN1 | inactive | –
COc1ccc(-n2c(CNc3ccc(C)cc3)nnc2SCC(=O)Nc2nc(-c3ccccc3)cs2)cc1 | 3.16 µM (active) | –
O=C(c1csnn1)N1CCC2(CC1)CCN(c1ccccc1)CC2 | inactive | –
O=C(NCCCN1CCN(C2CCCCC2)CC1)Nc1ccccc1C(F)(F)F | inactive | –
Cn1c(C(=O)O)c(CC(=O)NCc2cccnc2)c2ccccc21 | inactive | –
COC(=O)[C@@]1(Cc2ccccc2)[C@H]2c3cc(C(=O)N4CCCC4)n(C)c3C[C@H]2CN1C(=O)c1ccccc1 | 3.98 µM (active) | –
OC(COCC1COc2ccccc2O1)CN1CCN(c2ccccc2F)CC1 (stereo not given) | inactive | –

Compound | AC50 | activity, negative = inhibition
CC(C)Cn1c(SCC(=O)c2c(N)n(C)c(=O)n(C)c2=O)nc2ccccc21 | 2.51 µM (active) | –
COc1ccccc1CNc1cc(-c2ccc(C(=O)N(C)C)cc2)ncn1 | 25.1 µM (active) | –
Cn1c[n+](C)cc1/C=N/O | inactive | –
NS(=O)(=O)c1ccc(N=Nc2c(O)c(C(=O)O)cc3ccccc23)cc1 | – | -2.48% [at 11.4 µM]
CC(C)Oc1ccc(N2CC(C(=O)OCC(=O)NCc3ccccc3)CC2=O)cc1 (stereo not given) | – | 1.29% [at 2.29 µM]
c1cncc(CNc2ncn[nH]2)c1 | – | -14.4% [at 11.4 µM]
CCS(=O)(=O)c1ccc(C(=O)Nc2ccccc2)c(Cl)c1Cl | 5.01 µM (active) | –
c1ccc2c(Nc3ccncc3)nc(-c3ccc4c(c3)OCO4)nc2c1 | 0.501 µM (active) | –
CCOc1ccc(C(C)=O)cc1N1C(=O)C2C(C1=O)C1C=CC2C12CC2 (stereo not given) | inactive | –
COc1cc2c(cc1OC)CN(CC(=O)Nc1ccc3c(c1)OCO3)CC2 | 3.55 µM (active) | –
CCOC(=O)NC(NC(=O)OCC)C(=O)c1ccc(F)cc1 | inactive | –
C=CCSc1nnc(-c2cc3c(-c4ccccc4)nn(C)c3s2)n1C | 1.58 µM (active) | –
Cc1cccc(C)c1NC(=O)CSc1nc(C)c(CC(=O)c2ccc(Br)cc2)c(C)c1C#N | 5.01 µM (active) | –
Cc1cccc(N(C)S(=O)(=O)c2ccc3[nH]c(=O)c(=O)[nH]c3c2)c1 | 14.1 µM (active) | –
CN1c2ccccc2Oc2c(c(=O)n(C)c(=O)n2C)C1c1cccc([N+](=O)[O-])c1 (stereo not given) | 15.8 µM (active) | –
Cc1noc(C)c1-c1nc(N2CCN(C)CC2)c2ccccc2n1 | inactive | –
CCCn1nc(C(=O)NCC(C)(C)N2CCOCC2)c2ccccc2c1=O | 7.08 µM (active) | –
COc1ccc(CNC(=O)C2CC(c3ccc(OC)cc3)=NO2)cc1 (stereo not given) | inactive | –
NC(=S)Nc1cc2ccccc2c2ccccc12 | 15.8 µM (active) | –
COc1ccc(/C=C2\N=C(c3c(-c4ccccc4)noc3C)OC2=O)cc1OC | inactive | –
CN(C)Cc1ccccc1-c1cncnc1NCc1cccnc1 | 1.58 µM (active) | –
NC(=O)C[C@H](NC(=O)Cc1ccc(O)cc1O)C(=O)O | inactive | –
Cc1ccc(-c2ccc(CCC(=O)O)o2)cc1 | inactive | –
Cc1ccc(NCC(=O)N/N=C\c2ccc([N+](=O)[O-])o2)cc1 | 25.1 µM (active) | –
COc1ccc(/C=C(/C(=O)Nc2ccccc2C(=O)NC(C)C)c2ccccc2)cc1 | 11.2 µM (active) | –

Compound | AC50 | activity, negative = inhibition
CN(C)CCCN=c1c2ccccc2n(C)c2[nH]c(=O)n(C)c(=O)c12 | – | 2.56% [at 11.4 µM]
CCCNC(=O)N1N=C(c2ccc(N)cc2)c2cc3c(cc2[C@H]1C)OCO3 | 1.26 µM (active) | –
CC(=O)CCCCn1c(=O)c2c(ncn2C)n(C)c1=O | inactive | –
C=C(C)[C@H]1CC=C(C)/C(=N/NC(=O)CNc2ccccc2OC)C1 | 10 µM (active) | –
OCCNc1ncnc2c1ncn2[C@@H]1O[C@@H](CO)[C@H](O)[C@@H]1O | – | -9.88% [at 11.4 µM]
Cc1ccc(NC(=O)NNS(=O)(=O)c2ccc(Br)cc2)cc1 | inactive | –
CCCN1CCC(=NNC(=O)c2ccc(Br)o2)CC1 | – | 11.6% [at 2.29 µM]
O=C(O)c1ccccc1-c1ccccc1C(=O)Nc1ccc2c(c1)Cc1ccccc1-2 | – | -22.9% [at 11.4 µM]
O=[N+]([O-])c1ccc(/C=N/n2c(COc3ccccc3)n[nH]c2=S)cc1 | 15.8 µM (active) | –
Oc1ccc2ccccc2c1C=NCc1c(O)ccc2ccccc12 | – | -15.3% [at 11.4 µM]
CSc1nc(C)c(CCOC(=O)c2cccc(C)c2)c(=O)[nH]1 | inactive | –
COC(=O)c1c(NC(=O)C(C)(C)C)sc2c1C(C(=O)OC)CC2 (stereo not given) | inactive | –
Cc1nc(SCC(=O)c2cc3ccccc3oc2=O)c(C#N)c(C)c1C(=O)Nc1ccccc1 | inactive | –
Cc1cc(=O)[nH]c2c1c(C)nn2C1CCOC(C)(C)C1 (stereo not given) | inactive | –
C[C@@H](CC(=O)O)[C@@H](N)C(=O)O | inactive | –
[N-]=[N+]=Nc1ccc(C(=O)CSC[C@@H](NC(=O)CC[C@@H](N)C(=O)O)C(=O)NCC(=O)O)cc1 | inactive | –
CN1CCN(c2ncc3nc(-c4cccc(C#N)c4)c(=O)n(Cc4ccc(F)cc4)c3n2)CC1 | 20 µM (active) | –
NS(=O)(=O)c1ccc(NC(=O)Nc2cccc3ccccc23)cc1 | – | -6.44% [at 11.4 µM]
Cn1c(N)c(N=Nc2ccc(S(N)(=O)=O)cc2)c(=O)n(C)c1=O | – | -14.9% [at 11.4 µM]
CCC(CC)C(=O)Nc1cccc(C(=O)Nc2ccc(OC)cc2[N+](=O)[O-])c1 | inactive | –
O=C(O)c1ccc(OCc2ccccc2)c(Cl)c1 | – | -32.8% [at 11.4 µM]
O=c1c2cnn(-c3ccccc3)c2nnn1/N=C/c1cccnc1 | inactive | –
CCOC(=O)COc1cc(OCC(=O)OCC)c2c(=O)cc(-c3ccccc3)oc2c1 | 20 µM (active) | –
CCn1c(C)nc2cc(S(=O)(=O)C(F)F)ccc21 | – | 9.09% [at 11.4 µM]
COc1ccccc1C(=O)Nc1cc2c(ccc3ccccc32)oc1=O | inactive | –
